From PubChem BioAssay (NCI)
The panel holds about 83,000 compounds, 20% with a hit somewhere; the sample as a whole holds those more often.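 Results are percent growth after 48 hours of single-concentration exposure. 100 means growth as in untreated cells, lower positive values show inhibition; negative values down to -100 show cell death.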 The source made the active and inactive calls. How the source made its calls: active means growth percent below 10; inactive means the rest.

test system: MDA-MB-435 melanoma; assay: NCI-60 one-dose screen, 48 h (100 = growth as untreated, 0 = no growth, -100 = all killed); conditions: 10 µM

SMILES	growth
CCOC(=O)Nc1ccc2c(c1)C(=O)N(CCOC)c1ccccc1O2	-14.2% (active)
COc1ccc(Nc2ccnc(N3CCN(c4ccnc5cc(Cl)ccc45)CC3)n2)cc1	-4.38% (active)
O=C(c1ccccc1)C(Nc1ccccc1)c1ccccc1 (stereo not drawn)	102% (inactive)
Cc1ccc(/C=C2\CN(Cc3cn(CCNc4ccnc5cc(Cl)ccc45)nn3)C/C(=C\c3ccc(C)cc3)C2=O)cc1	-67.3% (active)
C[C@]12CC[C@H]3[C@@H](CC=C4C[C@@H](O)CC[C@@]43C)[C@@H]1CC[C@@H]2C(=O)C/C=N/O	97.1% (inactive)
Cc1ccccc1[P+](Cc1ccccc1)(c1ccccc1)c1ccccc1	1% (active)
COc1ccccc1Cn1cc2c(c1-c1ccccc1)CCc1cnoc1-2	-21.3% (active)
Clc1cc(Cl)c(OCCCCCCN2CCNCC2)c(Cl)c1	10.5% (inactive)
Cc1c(C(=O)N[C@H](CO)Cc2ccccc2)[nH]c2ccc(Cl)cc2c1=O	89.3% (inactive)
CC(C)C(C)C(N)C(=O)O (stereo not drawn)	105% (inactive)
CCn1nc(-c2ccccn2)c2cccnc2c1=S	81.2% (inactive)
COc1cc(CSc2nc3ccc(Cl)cc3c(=O)n2Cc2ccccc2)cc(OC)c1OC	1.84% (active)
C[C@H](NC(=O)[C@@H]1CSSC[C@@H](NC(=O)Cc2nc3ccccc3cc2O)C(=O)NCC(=O)N1C)c1ccccc1	70.7% (inactive)
CCOC(=O)[C@@H](Cc1ccccc1)NC(=O)c1[nH]c2ccc(Cl)cc2c(=O)c1C	103% (inactive)
O=C(Nc1cccc(Cl)c1)OCC(COC(=O)Nc1cccc(Cl)c1)(COC(=O)Nc1cccc(Cl)c1)[N+](=O)[O-]	39.9% (inactive)
O=C1/C(=C/c2ccc(O)cc2)Oc2ccc(Cl)cc21	82.5% (inactive)
COc1cc(/C=C/C(=O)c2cc(-c3ccc(F)cc3)ccc2O)cc(OC)c1OC	70.7% (inactive)
COc1ccc(C(=O)n2nc(CC(=O)NCc3ccccc3)nc2N)cc1	109% (inactive)
COc1cc(/C=C/C(=O)c2cc(-c3ccc(C(F)(F)F)cc3)ccc2O)cc(OC)c1OC	48.4% (inactive)

SMILES	growth
CN(C1c2ccccc2Oc2ccccc21)S(=O)(=O)c1cc(Cl)ccc1Cl	4.17% (active)
O=C1CC(c2cccc(-c3cccnc3)c2)=Nc2ccc(Br)cc2N1	43.5% (inactive)
COc1ccc(-c2oncc2-c2cc(OC)c3c(c2)OCO3)cc1	-35.5% (active)
Cc1ccc([P+](Cc2ccc([N+](=O)[O-])cc2)(c2ccc(C)cc2)c2ccc(C)cc2)cc1	6.06% (active)
COc1ccc(C2=NNC(c3sc(Cl)nc3Cl)C2)cc1 (stereo not drawn)	80% (inactive)
COc1ccccc1CNCCCN1C(=O)c2ccc3c4c(ccc(c24)C1=O)C(=O)N(CCCNCCNCCCN)C3=O	10.4% (inactive)
C[C@@H]1C(=O)N(C[C@H](Cc2ccccc2)NC(=O)OCc2ccccc2)[C@]1(Cc1ccccc1)C(=O)OCc1ccccc1	52% (inactive)
Cc1cccc2c(Nc3ccc(NS(C)(=O)=O)cc3)c3ccc([N+](=O)[O-])cc3nc12	33.2% (inactive)
O=C(Cn1ccc(=O)[nH]c1=O)c1ccc([N+](=O)[O-])o1	97.1% (inactive)
CC1(C)CCc2cc(-c3ccn(S(=O)(=O)c4ccc(Cl)cc4)n3)ccc2O1	85.8% (inactive)
COc1cc(-c2nc(-c3nnc(-c4cccnc4)o3)c3ccccn23)cc(OC)c1OC	99.2% (inactive)
NCCNc1ccc2cc(-c3nc4ccccc4[nH]3)c(=O)oc2c1	101% (inactive)
Nc1cc2c(cc1Cl)-c1ccc(Cl)cc1C2=O	103% (inactive)
C[n+]1c(/C=C/c2c[nH]c3ccccc23)ccc2ccccc21	60.3% (inactive)
N#C/C(=C\N1C(=O)/C(=C/c2cccc([N+](=O)[O-])c2)SC1=S)c1nc2ccccc2s1	76.2% (inactive)
COC(=O)C1(C(=O)OC)C2C(=O)C3C(C21)C3(C(=O)OC(C)(C)C)C(=O)OC(C)(C)C (stereo not drawn)	99.9% (inactive)
COc1ccc(/C(=C/c2cc(OC)c(OC)cc2[N+](=O)[O-])C(=O)O)cc1	116% (inactive)
O=CNc1c(Cl)cc2c(c1Cl)Cc1cc([N+](=O)[O-])ccc1-2	2.37% (active)
CCCCCC(CCC)COC(=O)c1ccc(OC)cc1 (stereo not drawn)	106% (inactive)
